For seven compounds, growth results are on record in PubChem BioAssay (NCI).

Some test systems named below: SK-MEL-2 melanoma; EKVX NSCLC; SN12C renal; UO-31 renal; TK-10 renal; ACHN renal; CAKI-1 renal; A498 renal; CCRF-CEM leukemia; MOLT-4 leukemia; SR leukemia; RPMI-8226 leukemia; OVCAR-8 ovarian; OVCAR-5 ovarian; OVCAR-4 ovarian; SK-OV-3 ovarian; IGROV1 ovarian; OVCAR-3 ovarian; HS 578T breast; NCI/ADR-RES ovarian.
Holding throughout (assay): NCI-60 one-dose screen, 48 h (100 = growth as untreated, 0 = no growth, -100 = all killed)
Holding throughout (conditions): 10 µM unless noted

About 83,000 compounds went through this panel and 20% of them were active in at least one assay; those are over-represented in the sample as a whole.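 Method: cells in 96-well plates; compound added at one concentration; 48 h incubation; percent growth measured; values under 10 scored active.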 Values without a mark were called inactive. Activity calls are given as the source filed them.

`COc1ccc(/C=C\c2cc(OC)c(OC)c(OC)c2)cc1OCC(=O)Nc1ccc2nc(C)sc2c1`: the growth in the assay with SK-MEL-2 melanoma is -1.27% (active); in the assay with EKVX NSCLC, 66.8%; in the assay with SN12C renal, 51.8%; in the assay on UO-31 renal, 5.67% (active); in the assay on TK-10 renal, 1.02% (active); in the assay on ACHN renal, 47.1%. For the same compound, the growth with CAKI-1 renal was 23%; with A498 renal it was 80.1%; in the assay on CCRF-CEM leukemia, 15.5%; in the assay with MOLT-4 leukemia it was 22.7%; with SR leukemia, 12.2%; in the assay with RPMI-8226 leukemia, -8.5% (active). The growth with OVCAR-8 ovarian is 9.11% (active); with OVCAR-5 ovarian it was 112%; in the assay with OVCAR-4 ovarian it was 43%; in the assay with SK-OV-3 ovarian it was 78.5%; in the assay on IGROV1 ovarian it was 25.2%; in the assay on OVCAR-3 ovarian, 41.6%. The growth in the assay with HS 578T breast was 36.4%; with NCI/ADR-RES ovarian, 0.808% (active).
On to `CCn1c(O)c(/C=N/NC(=O)C(C)c2ccc(CC(C)C)cc2)sc1=S` (stereo not drawn), for which the growth in the assay with SK-MEL-2 melanoma was 40.3%; in the assay on EKVX NSCLC, 41.1%; with SN12C renal it was 38%; with UO-31 renal, 23.6%; in the assay on TK-10 renal, 56.5%; in the assay with ACHN renal it was 34.6%. Further, the growth in the assay on CAKI-1 renal is 35.1%; in the assay with A498 renal, 17.2%; in the assay on CCRF-CEM leukemia it was 12.9%; with MOLT-4 leukemia, 18.4%; in the assay with SR leukemia, 26.3%; in the assay with RPMI-8226 leukemia it was 1.77% (active). The growth with OVCAR-8 ovarian was 22.6%; in the assay with OVCAR-5 ovarian it was 52%; in the assay on OVCAR-4 ovarian, 56.7%; in the assay on SK-OV-3 ovarian it was 45.3%; with IGROV1 ovarian it was 24.1%; with OVCAR-3 ovarian it was 1.8% (active). In addition, the growth in the assay with HS 578T breast was 17.8%; in the assay with NCI/ADR-RES ovarian it was 5.41% (active).
In the case of `COc1ccc(C(=O)COc2cccc(/C=C3\CSc4ccccc4C3=O)c2)cc1`, the growth is -30.9% (active) in the assay with SK-MEL-2 melanoma; 70.7% with EKVX NSCLC; 29.6% in the assay with SN12C renal; 18% in the assay with UO-31 renal; -5.8% (active) in the assay on TK-10 renal; -35.8% (active) in the assay on ACHN renal. Also, the growth in the assay with CAKI-1 renal is -47.9% (active); in the assay with A498 renal, 85.4%; in the assay with CCRF-CEM leukemia, -62.2% (active); with MOLT-4 leukemia, -65.7% (active); in the assay on SR leukemia, -65.1% (active); in the assay with RPMI-8226 leukemia, -62.4% (active). The growth with OVCAR-8 ovarian is 6.51% (active); with OVCAR-5 ovarian, 32.4%; in the assay on OVCAR-4 ovarian, 84.4%; in the assay on SK-OV-3 ovarian it was 108%; with OVCAR-3 ovarian, 64.4%; with HS 578T breast it was -11.1% (active). Besides, in the assay with NCI/ADR-RES ovarian, the growth was 15.1%.
For the compound `Cc1ccc2c(c1)C(=O)/C(=C/c1cccc(OCC(=O)c3ccc(Cl)cc3)c1)CS2`, the growth was 58.2% in the assay on SK-MEL-2 melanoma; 91.9% in the assay on EKVX NSCLC; 88.4% with SN12C renal; 71.2% in the assay with UO-31 renal; 93% with TK-10 renal; 99.6% in the assay on ACHN renal. Moreover, the growth is 89.2% in the assay with CAKI-1 renal; 80.4% in the assay with A498 renal; -2.6% (active) in the assay with CCRF-CEM leukemia; 19.1% in the assay on MOLT-4 leukemia; 9.06% (active) with SR leukemia; -27% (active) in the assay with RPMI-8226 leukemia. The growth in the assay on OVCAR-8 ovarian is 69.7%; in the assay with OVCAR-5 ovarian it was 105%; in the assay on OVCAR-4 ovarian, 104%; with SK-OV-3 ovarian, 115%; with OVCAR-3 ovarian, 98.1%; in the assay with HS 578T breast, 99.9%. In the assay on NCI/ADR-RES ovarian, the growth was 54.4%.
As for `O=C1c2cc3c(cc2-c2c1c1ccc(F)cc1c(=O)n2CCCNCCO)OCO3`, the growth in the assay with SK-MEL-2 melanoma was -46.1% (active); with EKVX NSCLC, -14% (active); in the assay on SN12C renal, -60.4% (active); in the assay on UO-31 renal it was -72.2% (active); with TK-10 renal, -18.9% (active); in the assay on ACHN renal it was -52.7% (active). In addition, the growth is -7.53% (active) in the assay on CAKI-1 renal; -95.9% (active) in the assay on A498 renal; 0.848% (active) with CCRF-CEM leukemia; -25% (active) with MOLT-4 leukemia; -25.7% (active) in the assay with SR leukemia; -12.5% (active) in the assay on RPMI-8226 leukemia. Besides, the growth in the assay with OVCAR-8 ovarian was -33% (active); in the assay with OVCAR-5 ovarian, -59.4% (active); in the assay on OVCAR-4 ovarian, -76.9% (active); in the assay with SK-OV-3 ovarian it was -33.7% (active); in the assay with IGROV1 ovarian, -5.09% (active); with OVCAR-3 ovarian, -28.1% (active). For the same compound, the growth in the assay on HS 578T breast was 3.15% (active); in the assay on NCI/ADR-RES ovarian, -13.8% (active).
As for `COc1ccc(-n2nc(C)c3c(Nc4ccc(NC(=O)Nc5cc(C(F)(F)F)ccc5F)cc4)ncnc32)cc1`, the growth is 25% with SK-MEL-2 melanoma; 24.1% with EKVX NSCLC; 44.9% with SN12C renal; 16% with UO-31 renal; 47.5% in the assay on TK-10 renal; 25.3% in the assay on ACHN renal. The growth in the assay on CAKI-1 renal is 4.88% (active); in the assay with A498 renal, 56.5%; in the assay on CCRF-CEM leukemia, 38.4%; in the assay on MOLT-4 leukemia, 39.3%; with SR leukemia, 28.4%; with RPMI-8226 leukemia it was 4.77% (active). Besides, the growth in the assay with OVCAR-8 ovarian is 26.4%; in the assay with OVCAR-5 ovarian it was 25.1%; in the assay with OVCAR-4 ovarian it was 57.8%; in the assay with SK-OV-3 ovarian, 29.5%; in the assay with IGROV1 ovarian, 39.2%; in the assay with OVCAR-3 ovarian, 25.2%. For the same compound, the results for the growth with HS 578T breast and in the assay with NCI/ADR-RES ovarian were 28.4% and 24.1%, respectively.
Turning to `O=C1c2cccc3cccc(c23)C(=O)N1CCCCN1CCN(CCCCOc2ccc(-c3nc4ccc(N5CCOCC5)cc4[nH]3)cc2)CC1`, the growth in the assay on SK-MEL-2 melanoma is 90.4%; with EKVX NSCLC, 91.7%; in the assay with SN12C renal it was 94.7%; in the assay on UO-31 renal, 32.8%; in the assay with TK-10 renal, 114%; in the assay on ACHN renal, 104%. In addition, the growth with CAKI-1 renal is 79.8%; in the assay with A498 renal it was 111%; in the assay with CCRF-CEM leukemia, 30.8%; in the assay on MOLT-4 leukemia, 52.3%; in the assay on SR leukemia it was -65% (active); in the assay with RPMI-8226 leukemia, 32.4%. In addition, the growth was 22% in the assay with OVCAR-8 ovarian; 109% in the assay with OVCAR-5 ovarian; 79.4% with OVCAR-4 ovarian; 95.9% in the assay on SK-OV-3 ovarian; 68.9% with IGROV1 ovarian; 100% with OVCAR-3 ovarian. Moreover, the growth in the assay on HS 578T breast was 86.6%; in the assay on NCI/ADR-RES ovarian it was 76.6%.
